Laboratory results as given in PubChem BioAssay.
Values without a mark were called inactive. Active and inactive are the calls of the source. Rule as the data show it, unless noted: active = inhibition above about 30%; inactive = the rest.

How the values were obtained:
[1] = biological target: Nuclear receptor coactivator 3 (Homo sapiens) (UniProt Q9Y6Q9); experiment: SRC3 coactivator transcriptional activity inhibitors, confirmation, cell-based, luminescence, quadruplicate (AID 588792;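 active = mean inhibition over 43.08%, the solvent-only control mean plus 3 SD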;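 also: 0% = DMSO treated cells and 100% = gossypol at 36 µM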); details: HEK293 GAL4-SRC3 luciferase reporter, at 3.6 µM, stronger effect = higher value
Nuclear receptor coactivator 3 (Homo sapiens), sequence (Q9Y6Q9 whole entry, looked up, the tested form may be a part): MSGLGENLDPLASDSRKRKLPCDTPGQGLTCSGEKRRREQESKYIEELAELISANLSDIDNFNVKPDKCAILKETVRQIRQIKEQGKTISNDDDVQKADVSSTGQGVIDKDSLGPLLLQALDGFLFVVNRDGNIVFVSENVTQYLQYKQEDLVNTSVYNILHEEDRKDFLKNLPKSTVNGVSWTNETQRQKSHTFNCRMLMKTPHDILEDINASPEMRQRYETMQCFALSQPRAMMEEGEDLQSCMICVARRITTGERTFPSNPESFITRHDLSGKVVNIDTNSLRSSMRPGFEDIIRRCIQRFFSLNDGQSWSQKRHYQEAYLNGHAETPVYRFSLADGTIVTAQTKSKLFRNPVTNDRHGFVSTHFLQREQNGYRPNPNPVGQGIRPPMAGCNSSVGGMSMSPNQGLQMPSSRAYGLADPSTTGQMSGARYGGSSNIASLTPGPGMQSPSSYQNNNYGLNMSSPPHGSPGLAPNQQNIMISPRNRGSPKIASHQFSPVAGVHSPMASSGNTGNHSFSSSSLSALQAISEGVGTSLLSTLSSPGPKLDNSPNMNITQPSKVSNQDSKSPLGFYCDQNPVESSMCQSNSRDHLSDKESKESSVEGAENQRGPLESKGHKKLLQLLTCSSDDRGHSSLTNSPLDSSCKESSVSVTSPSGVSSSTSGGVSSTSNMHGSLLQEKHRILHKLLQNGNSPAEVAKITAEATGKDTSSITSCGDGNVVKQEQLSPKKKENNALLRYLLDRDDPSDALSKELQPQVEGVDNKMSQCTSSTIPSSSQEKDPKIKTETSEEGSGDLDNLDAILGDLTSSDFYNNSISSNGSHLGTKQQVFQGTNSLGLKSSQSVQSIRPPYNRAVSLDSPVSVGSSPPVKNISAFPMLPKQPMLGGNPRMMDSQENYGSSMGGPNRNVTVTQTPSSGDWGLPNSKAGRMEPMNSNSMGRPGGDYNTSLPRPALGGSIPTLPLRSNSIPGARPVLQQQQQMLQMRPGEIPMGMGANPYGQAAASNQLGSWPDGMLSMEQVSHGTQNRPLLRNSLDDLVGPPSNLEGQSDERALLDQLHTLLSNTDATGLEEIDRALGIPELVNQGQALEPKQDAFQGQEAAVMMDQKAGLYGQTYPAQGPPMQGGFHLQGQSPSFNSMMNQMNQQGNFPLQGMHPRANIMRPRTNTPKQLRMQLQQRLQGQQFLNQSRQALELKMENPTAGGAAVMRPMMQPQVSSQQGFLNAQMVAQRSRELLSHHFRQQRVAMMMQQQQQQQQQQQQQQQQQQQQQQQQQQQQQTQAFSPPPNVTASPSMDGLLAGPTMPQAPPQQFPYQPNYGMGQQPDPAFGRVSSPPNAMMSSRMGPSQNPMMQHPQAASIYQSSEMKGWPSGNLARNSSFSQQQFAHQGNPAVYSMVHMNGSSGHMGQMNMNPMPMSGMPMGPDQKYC

[2] = tested on: transactivating tegument protein VP16 (Human herpesvirus 1), Gal4-VP16 luciferase reporter; experiment: VP16 transactivation inhibitors, counter-screen for SRC3 inhibitor project, cell-based, luminescence, high throughput (AID 588794); details: mammalian cells, VP16-driven luciferase reporter luminescence; at 3.6 µM; stronger effect = higher value

Row | SMILES | inhibition [1] | inhibition [2]
1 | O=C(Nc1ccc(N2CCN(c3ncccc3C(F)(F)F)CC2)nc1)c1cccs1 | -7.92% | 7.03%
2 | S=c1[nH]nc(C2CCCCC2)n1/N=C/c1ccco1 | -2.38% | -11.2%
3 | COc1ccc(N/N=C(/N=Nc2nc(C)cc(=O)[nH]2)c2ccccc2)cc1 | 46.6% (active) | 30.7% (active)
4 | [O-]C(=C(C(=S)Nc1cccc2ccccc12)[n+]1ccccc1)c1ccc2c(c1)OCCO2 | 3.21% | -0.81%
5 | N#C/C(C(N)=O)=C1/CCc2ccccc2N1 | 21.2% | -2.45%
6 | COc1ccc(C(=O)Nc2ccc(N3CCN(C(=O)c4ccccc4C)CC3)cc2)cc1 | 28.4% | 25.1%
7 | CCCc1nn(C)c(C(=O)Nc2cccc(Cl)c2)c1Cl | 15% | 0.8%
8 | Cc1ccc(NS(=O)(=O)c2ccc(OCC(=O)NCc3ccncc3)cc2)cc1 | 8.87% | 6.6%
9 | Cc1nc2cc(F)ccc2n1C1CCN(S(=O)(=O)c2ccccc2)CC1 | 14.1% | 15.3%
10 | CCOC1=C2CN(S(=O)(=O)c3ccc(C)cc3)[C@H](c3ccc(CC)cc3)C[C@@H]2N(S(=O)(=O)c2ccc(C)cc2)[C@H](c2ccccc2)C1 | 10.9% | 35.4% (active)
11 | O=C(c1ccc(S(=O)(=O)Cc2cc(F)ccc2F)c([N+](=O)[O-])c1)N1CCCCC1 | -2.8% | -0.48%
12 | CCCC(=O)NC(NC(=S)Nc1ccc(N=Nc2ccccc2)cc1)C(Cl)(Cl)Cl (centres undefined) | 3.89% | 18.1%
13 | CS(=O)(=O)c1ccc(Sc2nc3ccccc3s2)c([N+](=O)[O-])c1 | 45.8% (active) | 19.5%
14 | Cc1cc(C=C2C(=O)c3ccccc3C2=O)c(C)n1-c1cccc(C(=O)O)c1 | 23.3% | 10.4%
15 | COc1cccc(C(=O)Oc2c(Br)cc(Br)cc2/C=N/NC(=O)c2cc(C)[nH]n2)c1 | 18.3% | 18.3%
16 | COC(=O)COc1cccc(NC(=O)c2cccs2)c1 | -1.66% | -12.7%

Row | SMILES | inhibition [1] | inhibition [2]
17 | CN(C)CCCOc1ccc2c(c1)Sc1ccccc1CC2=O | -10.4% | -4.19%
18 | COc1ccc(-n2c(-c3ccc(Br)cc3)c[n+]3c2SC(C)C3)cc1 (centres undefined) | 12.5% | 23.3%
19 | Cc1cc(C)n(-c2ccc(C(=O)Nc3cccc(S(=O)(=O)N(C)C)c3)cc2)n1 | -2.01% | 18.6%
20 | O=C(NCCCn1ccnc1)C(=O)NCc1ccc(Cl)cc1 | 20.3% | -1.8%
21 | COC(=O)N/N=C/c1cn(Cc2ccc(Cl)cc2Cl)c2ccccc12 | 18.6% | 0.26%
22 | C/C(=N\NC(=O)c1cc(-c2cccnc2)nc2ccccc12)c1ccc(O)cc1O | 48.4% (active) | 29.9% (active)
23 | COc1ccc(OC)c(NC(=O)c2cccc(N3C(=O)C4C5C=CC(C6CC56)C4C3=O)c2)c1 (centres undefined) | -11.6% | 7.26%
24 | Cc1cccc(Nc2nc(N)c([N+](=O)[O-])c(N3CC(C)CC(C)C3)n2)c1 (centres undefined) | 3.08% | 15.7%
25 | CCC(O)CC(C(=O)NNc1ccccc1)C(=O)NNc1ccccc1 (centres undefined) | -2.21% | 11.1%
26 | CCOC(=O)N1CCC2(CC1)C(C#N)=C(N)Oc1n[nH]c(CSc3ccc(C)cc3)c12 | 2.57% | -6.53%
27 | Cc1noc(C)c1COC(=O)c1cc(F)c(F)cc1Cl | 2.84% | 1.74%
28 | COc1ccccc1N1CCN(C(=O)CSc2nnc3n2C(C)(C)Cc2ccccc2-3)CC1 | -10.1% | 27.2%
29 | CCC(C)(CC(=O)O)CC(=O)Nc1cc(C(F)(F)F)cc(C(F)(F)F)c1 (centres undefined) | 9.02% | -3.88%
30 | C=CCSc1nsc(NC(=O)Nc2ccc(F)cc2)n1 | -4.43% | -4.12%
31 | COc1ccc(-n2c(-c3ccc(Br)cc3)c[n+]3c2CCCCC3)cc1 | -0.37% | 16.2%
32 | O=C(Cn1cnc([N+](=O)[O-])n1)N/N=C/c1cc(Cl)ccc1O | 20.3% | 27.4%
